Results filed as inconclusive are left out. The source made the active and inactive calls. Unless noted, calls come from the whole dose curve; as a rule, active = well fitted cell-killing curve with a large enough effect; inconclusive = small, poorly fitted or top-dose-only effect, or effect the other way; inactive = no such curve, though single readings can be large or run the other way.
Assays:
[1] = Quantitative High-Throughput drug screen in 47 multiple myeloma cell lines against the NCATS MIPE library collection: KMS28PE_JCRB cell viability assay (AID 1918983); note: nearly all actives have a fitted effect of over 35% in size
Procedure, shortened: (§1)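 500 cells/well per myeloma line exposed to pinned MIPE 4.0 compounds for 48 h at 37 °C, 5% CO2. Viability read as ATP by CellTiter-Glo luminescence, normalised to DMSO-only (100%) and media-only (0%) wells.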

[2] = Quantitative High-Throughput drug screen in 47 multiple myeloma cell lines against the NCATS MIPE library collection: KMS34_JCRB cell viability assay (AID 1918985); note: nearly all actives have a fitted effect of over 40% in size
Procedure, shortened: as §1

[3] = Quantitative High-Throughput drug screen in 47 multiple myeloma cell lines against the NCATS MIPE library collection: OCIMY7_PLB cell viability assay (AID 1918987); note: nearly all actives have a fitted effect of over 65% in size
Procedure, shortened: as §1

[4] = Quantitative High-Throughput drug screen in 47 multiple myeloma cell lines against the NCATS MIPE library collection: OCIMY5_PLB cell viability assay (AID 1918988); note: nearly all actives have a fitted effect of over 65% in size
Procedure, shortened: as §1

[5] = Quantitative High-Throughput drug screen in 47 multiple myeloma cell lines against the NCATS MIPE library collection: SKMM1_PLB cell viability assay (AID 1919863); conditions: SKMM1 myeloma viability, CellTiter-Glo ATP, 48 h; viability: stronger effect = lower value; note: nearly all actives have a fitted effect of over 35% in size
Procedure, shortened: as §1

[6] = Quantitative High-Throughput drug screen in 47 multiple myeloma cell lines against the NCATS MIPE library collection: U266_ATCC cell viability assay (AID 1919864); note: nearly all actives have a fitted effect of over 35% in size
Procedure, shortened: as §1

[7] = Quantitative High-Throughput drug screen in 47 multiple myeloma cell lines against the NCATS MIPE library collection: UTMC2_PLB cell viability assay (AID 1919868); conditions: CellTiter-Glo ATP luminescence, 48 h; viability (% of DMSO control): at 45.8 µM (top of the series) unless noted; note: nearly all actives have a fitted effect of over 55% in size
Procedure, shortened: as §1

[8] = Quantitative High-Throughput drug screen in 47 multiple myeloma cell lines against the NCATS MIPE library collection: RPMI8226_ATCC cell viability assay (AID 1919871); note: nearly all actives have a fitted effect of over 30% in size
Procedure, shortened: as §1

[9] = Quantitative High-Throughput drug screen in 47 multiple myeloma cell lines against the NCATS MIPE library collection: OPM2_DSMZ cell viability assay (AID 1919872); note: nearly all actives have a fitted effect of over 30% in size
Procedure, shortened: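 Luminescent ATP measurement with CellTiter-Glo gives viability, scaled between DMSO-only wells (100%) and media-only wells (0%). Cells, 500 per well, faced library compounds for 48 hours at 37C.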

[10] = Quantitative High-Throughput drug screen in 47 multiple myeloma cell lines against the NCATS MIPE library collection: KMS28BM_JCRB cell viability assay (AID 1919874); note: nearly all actives have a fitted effect of over 35% in size
Procedure, shortened: as §1

[11] = qHTS drug screen for cell cycle checkpoint inhibitors in PARPi-resistant BRCA-mutant ovarian cancer cell lines. (AID 1963452; calls by dose curve); conditions: PEO1/OlaR viability, CellTiter-Glo luminescence, 96 h; for Z-AUC: stronger effect = lower value
Procedure, shortened: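 PEO1, PEO4 and PEO1/OlaR ovarian cancer cells, 600 per well, exposed 96 h at 37C to a dilution series. Viability read by CellTiter-Glo luminescence, normalized to DMSO and empty wells; activity summarized as Z-AUC.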

[12] = Quantitative High-Throughput drug screen in 47 multiple myeloma cell lines against the NCATS MIPE library collection: OPM1_PLB cell viability assay (AID 1918989); note: nearly all actives have a fitted effect of over 40% in size
Procedure, shortened: as §1

[13] = Quantitative High-Throughput drug screen in 47 multiple myeloma cell lines against the NCATS MIPE library collection: XG1_PLB cell viability assay (AID 1919866); note: nearly all actives have a fitted effect of over 35% in size
Procedure, shortened: as §1

[14] = Quantitative High-Throughput drug screen in 47 multiple myeloma cell lines against the NCATS MIPE library collection: VP6_DJ cell viability assay (AID 1919867); note: nearly all actives have a fitted effect of over 40% in size
Procedure, shortened: as §1

[15] = Quantitative High-Throughput drug screen in 47 multiple myeloma cell lines against the NCATS MIPE library collection: PE2_PLB cell viability assay (AID 1919869); note: nearly all actives have a fitted effect of over 35% in size
Procedure, shortened: as §1

[16] = Quantitative High-Throughput drug screen in 47 multiple myeloma cell lines against the NCATS MIPE library collection: KMS11_JCRBsus cell viability assay (AID 1919873); note: nearly all actives have a fitted effect of over 50% in size
Procedure, shortened: as §1

[17] = qHTS for identification of novel therapeutic agents for treatment of microphthalmiaassociated transcription factor (MiT) renal cell carcinoma (RCC) (AID 1963991; calls by dose curve); conditions: CellTiter-Glo, 48 h; for z-score: stronger effect = lower value
Procedure, shortened: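 Three TFE3-fusion RCC cell lines (UOK109, UOK124, UOK145), 500 cells/well, were exposed to the 1912-compound MIPE 4.0 library for 48 hours at 37 C. Viability was read by CellTiter-Glo luminescence, normalised to DMSO (100%) and empty wells (0%), with 11-concentration curve fits.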

[18] = Quantitative High-Throughput drug screen in 47 multiple myeloma cell lines against the NCATS MIPE library collection: XG6_PLB cell viability assay (AID 1919865); note: nearly all actives have a fitted effect of over 40% in size
Procedure, shortened: as §1

[19] = Quantitative High-Throughput drug screen in 47 multiple myeloma cell lines against the NCATS MIPE library collection: PCM6_Riken cell viability assay (AID 1919870); note: nearly all actives have a fitted effect of over 30% in size
Procedure, shortened: as §1

[20] = measured here: PEO1 parental Z-AUC
[21] = TFE3-RCC UOK109 viability, measured here: UOK109 Z-AUC
[22] = TFE3-RCC viability, measured here: UOK124 Z-AUC
[23] = TFE3-RCC viability, measured here: UOK145 Z-AUC
Potency is the fitted concentration of half-maximal effect.

Cn1c(=O)n(-c2ccc(C(C)(C)C#N)cc2)c2c3cc(-c4cnc5ccccc5c4)ccc3ncc21
-1.44: Z-AUC ([11]; measured here: PEO4 Z-AUC)
active: Potency [1] 0.0526 µM | Potency [2] 0.0132 µM | Potency [3] 1.48 µM | Potency [4] 0.743 µM | Potency [5] 0.0332 µM | Potency [6] 4.18 µM | Potency [7] 0.0093 µM | Potency [8] 0.0105 µM | Potency [9] 0.0743 µM | Potency [10] 0.0209 µM | Potency [11] 0.002 µM
-1.42: Z-AUC [11, 20]

COc1c(OCCCN2CCOCC2)ccc2c3n(c(=NC(=O)c4cnc(N)nc4)nc12)CCN3
active: Potency [1] 0.0645 µM | Potency [2] 0.257 µM | Potency [4] 0.102 µM | Potency [12] 0.812 µM | Potency [5] 0.162 µM | Potency [13] 1.44 µM | Potency [14] 0.457 µM | Potency [7] 0.115 µM | Potency [15] 0.457 µM | Potency [8] 0.129 µM | Potency [9] 2.04 µM | Potency [16] 0.0323 µM | Potency [10] 0.115 µM | Potency ([17]; TFE3-RCC UOK109 viability, active = Z-AUC below -0.8 in all three lines) 0.0407 µM
-1.79: z-score [17, 23]
-1.04: Z-AUC [11, 20]
inactive: Z-AUC [11] -1.27
-1.18: z-score [17, 21]
-0.708: Z-AUC ([11]; measured here: PEO4 Z-AUC)
-2.73: z-score [17, 22]

CC1(C)CCC(c2ccc(Cl)cc2)=C(CN2CCN(c3ccc(C(=O)NS(=O)(=O)c4ccc(N[C@H](CCN5CCOCC5)CSc5ccccc5)c(S(=O)(=O)C(F)(F)F)c4)cc3)CC2)C1
inactive: Z-AUC [11] -0.481
-1.15: Z-AUC ([11]; measured here: PEO4 Z-AUC)
-0.554: Z-AUC [11, 20]
active: Potency [1] 0.469 µM | Potency [2] 9.35 µM | Potency [3] 0.001 µM | Potency [4] 0.0372 µM | Potency [12] 5.26 µM | Potency [18] 11.8 µM | Potency [13] 16.6 µM | Potency [14] 0.372 µM | Potency [7] 0.0935 µM | Potency [15] 2.64 µM | Potency [19] 0.0264 µM | Potency [8] 2.96 µM | Potency [9] 18.7 µM | Potency [10] 0.332 µM

CCCn1c(=O)c2[nH]c(-c3cnn(Cc4cccc(C(F)(F)F)c4)c3)nc2n(CC)c1=O
inactive: Potency [1] | Potency [12] | Potency [13] | Potency [15] | Potency [19] | Potency [16] | Z-AUC [11] 1.35
1.45: Z-AUC [11, 20]
1.33: Z-AUC ([11]; measured here: PEO4 Z-AUC)
0.351: z-score [17, 22]
active: Potency [4] 23.5 µM | Potency [8] 7.43 µM
0.744: z-score [17, 23]
0.85: z-score [17, 21]

Cc1ccc(CN2CCNCC2)cc1NC(=O)CNc1ccc(F)c(F)c1
-0.179: Z-AUC [11, 20]
inactive: Potency [18] | Potency [15] | Potency [19] | Potency [8] | Potency [9] | Z-AUC [11] -0.297
active: Potency [1] 20.9 µM | Potency [4] 18.7 µM
-0.154: Z-AUC ([11]; measured here: PEO4 Z-AUC)

NCC(=O)Nc1ccc(-n2nc(C(F)(F)F)cc2-c2ccc3c(ccc4ccccc43)c2)cc1
-0.389: Z-AUC ([11]; measured here: PEO4 Z-AUC)
-0.764: Z-AUC [11, 20]
inactive: Z-AUC [11] 0.362
active: Potency [1] 29.6 µM | Potency [3] 16.6 µM | Potency [4] 29.6 µM | Potency [12] 18.7 µM | Potency [5] 37.2 µM | Potency [6] 20.9 µM | Potency [18] 18.7 µM | Potency [13] 16.6 µM | Potency [14] 18.7 µM | Potency [15] 20.9 µM | Potency [19] 20.9 µM

COc1cccc(Nc2c(C(N)=O)cnc3c(C)cc(S(=O)(=O)c4cccc(C(=O)N(C)C)c4)cc23)c1
inactive: Potency [1] | Potency [12] | viability [5] 113% | Potency [18] | Potency [13] | Potency [14] | Potency [15] | Potency [19] | Potency [8] | Potency [9] | Potency [16] | Potency [10] | Z-AUC [11] -0.363
0.84: Z-AUC [11, 20] | Z-AUC ([11]; measured here: PEO4 Z-AUC)

Nc1ccn([C@@H]2O[C@H](CO)[C@H](O)C2(F)F)c(=O)n1
inactive: Potency [9]
active: Potency [1] 0.469 µM | Potency [3] 0.001 µM | Potency [4] 5.9 µM | Potency [5] 0.0264 µM | Potency [6] 14.8 µM | Potency [18] 0.0743 µM | Potency [13] 0.0209 µM | Potency [14] 0.526 µM | Potency [7] 0.0148 µM | Potency [15] 0.332 µM | Potency [19] 1.87 µM | Potency [8] 0.469 µM | Potency [16] 0.296 µM

CS(=O)(=O)c1ccc(-c2cnc(N)c(C(=O)Nc3ccccc3)n2)cc1
inactive: Potency [1] | Potency [14] | Potency [8] | Potency [9] | Potency [10] | Z-AUC [11] -0.54
0.761: z-score [17, 23]
active: Potency [3] 1.66 µM | Potency [4] 2.64 µM | Potency [12] 10.5 µM
-1.14: Z-AUC ([11]; measured here: PEO4 Z-AUC)
-0.901: Z-AUC [11, 20]
0.172: z-score [17, 21]
0.911: z-score [17, 22]

COC(=O)C[C@](O)(CCCC(C)(C)O)C(=O)O[C@@H]1C(OC)=C[C@]23CCCN2CCc2cc4c(cc2[C@H]13)OCO4
inactive: Potency [1] | Potency [12] | Potency [18] | Potency [13] | Potency [8] | Potency [9]
-2.6: Z-AUC ([11]; measured here: PEO4 Z-AUC)
-2.08: Z-AUC [11, 20]
0.544: z-score [17, 22]
0.67: z-score [17, 23]
0.959: z-score [17, 21]
active: Potency [2] 16.6 µM | Potency [15] 20.9 µM | Potency [16] 29.6 µM | Potency [11] 0.436 µM

CC(C)(C)c1cc(C(C)(C)C)c(NC(=O)c2c[nH]c3ccccc3c2=O)cc1O
0.966: Z-AUC ([11]; measured here: PEO4 Z-AUC)
1.35: Z-AUC [11, 20]
inactive: Potency [1] | Potency [2] | Potency [12] | viability [5] 97.5% | Potency [6] | Potency [18] | Potency [15] | Potency [19] | Potency [8] | Potency [9] | Potency [16] | Potency [10] | Z-AUC [11] 1.31
0.941: z-score [17, 22]
0.938: z-score [17, 21]
0.665: z-score [17, 23]

Source: PubChem BioAssay (NCATS)
